Experimental data: paper PMC7819943, “Rice protein-binding microarrays: a tool to detect cis-acting elements near promoter regions in rice”
The full ranking holds about 68,000 sequences; the median of “fluorescence intensity (a.u.)” is about 9,100, and the highest 2% start at about 16,000. This excerpt belongs to a sample that is enriched for the highest values.

Target: OsWRKY34 (Oryza sativa, UniProt Q0JBA9 1-250)
Test: protein-binding microarray (RPBM); PBS, 2% BSA, 51.3 ng/ul salmon testes DNA, 50 uM zinc acetate, 200 nM TF, 25 C, 1 h; high values mean tight binding
Conditions: protein: recombinant; tags: N-terminal polyhistidine and DsRed monomer fusion (pET32a); label: CyDye5-dUTP incorporated in the synthesized complementary strand; 3' TTTTT single-stranded linker to array surface; dsDNA, one strand shown
How it was run: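 The binding signal for each feature is its fluorescence intensity in arbitrary units. An Axon 4000B scanner was used to read a custom Agilent array that had been made double-stranded with Cy5-dUTP primer extension, blocked with 2% BSA, incubated at 25 °C for 1 h with 200 nM protein in PBS, 2% BSA, salmon testes DNA and 50 µM zinc acetate, and washed. The protein was an N-terminal polyhistidine–DsRed transcription factor fusion from E. coli BL21-CodonPlus, purified on Ni–NTA.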

Chain of OsWRKY34 (Q0JBA9 entry or part of it): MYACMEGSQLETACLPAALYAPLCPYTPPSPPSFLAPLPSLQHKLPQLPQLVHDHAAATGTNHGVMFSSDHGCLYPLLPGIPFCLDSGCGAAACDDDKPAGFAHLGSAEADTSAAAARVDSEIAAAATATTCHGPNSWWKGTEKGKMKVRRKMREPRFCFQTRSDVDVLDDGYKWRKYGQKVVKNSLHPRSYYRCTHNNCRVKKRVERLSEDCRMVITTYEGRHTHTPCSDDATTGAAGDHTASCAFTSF

Compared with “CCCTCGTCTTCTTCTCCACGCGACGCCGGTCAAAGTTTGACGGAGTCACCTAGTGCAG”, “AGCCATCTTAAGTTAGGAACAGTTTCTTTTTTTAGAACTACGGAGTCACCTAGTGCAG” is lower in binding signal: 10700 fluorescence intensity (a.u.) for the first, 8290 fluorescence intensity (a.u.) for the second.

Going from “AAACCATTTTTTTTATCTATTATCCTTTGACTGTTTAATTCGGAGTCACCTAGTGCAG” to “AAATTTTTATATGCTGTGTATTTTCTATTTTTTTTATTTTCGGAGTCACCTAGTGCAG”, the binding signal rises from 10500 fluorescence intensity (a.u.) to 11100 fluorescence intensity (a.u.).

Compared with “GTGTTTGATTTGCCTCTCTTAAGAACCACTGTGAAAACATCGGAGTCACCTAGTGCAG”, “CTCGCCGCGTGCTCCTTTACTGCTCTCTGCTCGCGCAGGACGGAGTCACCTAGTGCAG” is lower in binding signal: 9680 fluorescence intensity (a.u.) for the first, 9230 fluorescence intensity (a.u.) for the second.

Going from “CCTCGACCGTCCCCAACCGACGACCCCGTGGTCACGCTCCCGGAGTCACCTAGTGCAG” to “GGTCAATTTAGGGCACACACCAAACCAGCCCTTACAACTTCGGAGTCACCTAGTGCAG”, the binding signal falls from 10900 fluorescence intensity (a.u.) to 8620 fluorescence intensity (a.u.).

First: AAAAATATATCCAAGCAAATTCACACAGTCAAGTTCACTCCGGAGTCACCTAGTGCAG
Second: GGTTGGTGTGGACCTTGCCCATTGTGAAACTTTGGTCAAACGGAGTCACCTAGTGCAG
The binding signal of the first is higher: 14800 fluorescence intensity (a.u.) for the first, 8070 fluorescence intensity (a.u.) for the second.

Going from “TCGAAATGTTTGACGCCGTTGACTTTTTAAGTATATGTTTCGGAGTCACCTAGTGCAG” to “TTCGAAATGTTTGACGCCGTTGACTTTTTAGCATATGTTTCGGAGTCACCTAGTGCAG”, the binding signal falls from 29200 fluorescence intensity (a.u.) to 13200 fluorescence intensity (a.u.).

Going from “TCATGGATTATCTCTTTAATGTATAACGCCGTTGACTTTTCGGAGTCACCTAGTGCAG” to “AGTTTCGAAATATTTGACGCCGTTGACTTTTTATCAAATGCGGAGTCACCTAGTGCAG”, the binding signal rises from 14300 fluorescence intensity (a.u.) to 28300 fluorescence intensity (a.u.).

First: CCGTTTCATATTTAAATTGTTTTGACTTTTTTATAGTTAACGGAGTCACCTAGTGCAG
Second: TTCGTTTGACTTTTGCCGTTTCAAATTTGAATTCTCGAAACGGAGTCACCTAGTGCAG
The binding signal of the first is lower: 8140 fluorescence intensity (a.u.) for the first, 9080 fluorescence intensity (a.u.) for the second.

Compared with “ACTTATTTTAGTTTGACTTGATTTTTCATCAAATGTTTTTCGGAGTCACCTAGTGCAG”, “TTCGAAATGTTTAACGCCGTTGACTTTTTATCATATGTTTCGGAGTCACCTAGTGCAG” is higher in binding signal: 10400 fluorescence intensity (a.u.) for the first, 35500 fluorescence intensity (a.u.) for the second.

“CGTATGCTCCTTAGGTGATACTATGTCCCTATTTGCTTCACGGAGTCACCTAGTGCAG” and “TTTATTATTAGTCTAAGTTTAATACTTCTTATTAGTGTCACGGAGTCACCTAGTGCAG” are the same in binding signal: 8180 fluorescence intensity (a.u.) for the first, 8180 fluorescence intensity (a.u.) for the second.

First: TGATACTTGGCAGGCGTCGTCTCCAAATACCTGACCACTTCGGAGTCACCTAGTGCAG
Second: AATAGATCACCACATTCAATGCAGTTCTTCCGATTAAATTCGGAGTCACCTAGTGCAG
The binding signal of the first is lower: 8290 fluorescence intensity (a.u.) for the first, 9730 fluorescence intensity (a.u.) for the second.

First: GGTTGCTCAGTTGCCGACACATTTCTGCAGACCCATTTTGCGGAGTCACCTAGTGCAG
Second: CTGTCCTCTATCGATTGTTCTGACTTGGGTCACCATGTAACGGAGTCACCTAGTGCAG
The binding signal of the first is lower: 8080 fluorescence intensity (a.u.) for the first, 8990 fluorescence intensity (a.u.) for the second.

Compared with “CTCTGACTCTCTGTTCCAATTCCCACACGTTTCTCTCGCGCGGAGTCACCTAGTGCAG”, “ATTGGTGGTAATCGGAGGTGGAGGTGGGCGTGATGATCTCCGGAGTCACCTAGTGCAG” is lower in binding signal: 14800 fluorescence intensity (a.u.) for the first, 11100 fluorescence intensity (a.u.) for the second.

First: AAGTGTTTTCGTTTTTTTTTCATTCGCTATTATTTTCTTTCGGAGTCACCTAGTGCAG
Second: CCCACGTATTCCCCACCTTATCTCACTGTCTCGTGGGCCCCGGAGTCACCTAGTGCAG
The binding signal of the first is lower: 9660 fluorescence intensity (a.u.) for the first, 10500 fluorescence intensity (a.u.) for the second.

First: TTCGTGGATGGGGTGGGCTCTTTCTCACTGTTATATTGTCCGGAGTCACCTAGTGCAG
Second: ATGGGGTGTTTTTTTTTTCGCTATATTCTCTTAGAACTGTCGGAGTCACCTAGTGCAG
The binding signal of the first is higher: 27500 fluorescence intensity (a.u.) for the first, 18000 fluorescence intensity (a.u.) for the second.

First: GCTCTTATCCCGAGCTCGTGTCACTGGTGGGGTGGGGCCCCGGAGTCACCTAGTGCAG
Second: CTTGTCTCTCTTTCTCTTTCTCTCTCTCTCACCTGTTATTCGGAGTCACCTAGTGCAG
The binding signal of the first is higher: 16600 fluorescence intensity (a.u.) for the first, 9740 fluorescence intensity (a.u.) for the second.

Compared with “TTAGGTGTTTTGTAGTAGTGTAATGGGGCATATTCGTGGGCGGAGTCACCTAGTGCAG”, “AGGTAATCATATTGTTGTTATTCGTGGATGGGGTGGGCTCCGGAGTCACCTAGTGCAG” is higher in binding signal: 8270 fluorescence intensity (a.u.) for the first, 16400 fluorescence intensity (a.u.) for the second.

First: TTTCTCACTGTTATATTGTCTAATATCATCTTTCTCTTTTCGGAGTCACCTAGTGCAG
Second: ACGTGTCACCTTCTTATTCGCTGGGTTTTTTCTGGTGGGTCGGAGTCACCTAGTGCAG
The binding signal of the first is higher: 9880 fluorescence intensity (a.u.) for the first, 8770 fluorescence intensity (a.u.) for the second.

First: CCGCCGAGTCACTGCTCTCGTTCTTATCCACACTGCCCGACGGAGTCACCTAGTGCAG
Second: TTAGTAGTATATCGTCACCAATTATTGTAGTTAGCTCCACCGGAGTCACCTAGTGCAG
The binding signal of the first is lower: 9120 fluorescence intensity (a.u.) for the first, 9580 fluorescence intensity (a.u.) for the second.

Going from “ATCCGATTTTTTTTCGCAATCTCCGAAATTTCACTTCTATCGGAGTCACCTAGTGCAG” to “GTCCGCTTCCATTGGGAGCGCGGCTACTGGCTGGGTTTACCGGAGTCACCTAGTGCAG”, the binding signal falls from 11200 fluorescence intensity (a.u.) to 8770 fluorescence intensity (a.u.).

Going from “ATCCTATATTTGTTGCAGTTCATTCATTTCATCACCAGTTCGGAGTCACCTAGTGCAG” to “CGATCTCTCTCTCTCACACACCCGCCTCACCCTCACCGCCCGGAGTCACCTAGTGCAG”, the binding signal rises from 8840 fluorescence intensity (a.u.) to 10800 fluorescence intensity (a.u.).

Going from “CAGCAGATTGCCCATCTCTCGTTGTACTGCCAATCTCTCCCGGAGTCACCTAGTGCAG” to “CCGGTATTGATGTGTTCCCCAAGCCAAAAAAAAAAAGAAGCGGAGTCACCTAGTGCAG”, the binding signal rises from 9530 fluorescence intensity (a.u.) to 64800 fluorescence intensity (a.u.).

With “ATGTCACCAAGCGGTATAGGTCTGAATGTATTGATGTGCCCGGAGTCACCTAGTGCAG” the binding signal was 9370 fluorescence intensity (a.u.).
